Test results as given in PubChem BioAssay AID720616 (Broad Institute, 2013).
Potency and affinity values are given separately. Active and inactive are the calls of the source.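 The calls were made as follows: active = ATP viability loss whose half-effect dose is at most twice the top dose, in all three treatment times; inconclusive = calls differ between the treatment times; inactive = inactive at every treatment time.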

test: cytotoxicity in U-251 glioma cells – cell-based, CellTiter-Glo ATP luminescence, several timepoints, dry powder, mechanism study for HRAS target identification, late-stage follow-up (AID 720616); conditions: U-251 glioblastoma viability; series mostly up to 35 µM

| SMILES | outcome |
| --- | --- |
| Cc1onc(C(=O)N2CCN(C(c3ccncc3)c3ccncc3)CC2)c1[N+](=O)[O-] | inactive |
| CCC(=O)N(c1ccc(OC)c(Cl)c1)C(C(=O)NCCc1ccccc1)c1cccs1 (stereo not drawn) | inactive |
| Cc1onc(C(=O)N2CCN(C(c3ccc(Cl)cc3)c3ccc(Cl)cc3)CC2)c1[N+](=O)[O-] | inactive |
